Experiment [1] in a line: stimulators of nuclear beta-catenin in C2C12, primary screen, imaging, WNT3A-conditioned medium, mouse C2C12, NPC library (AID 1117326). Further: reference of the scale not given here. To be noted: stronger effect = higher value.
A short description of experiment [2]: stimulators of insulin release from INS-1E, primary screen, cell-based, 5 mM glucose, NPC library (AID 1117329;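 active means compound raises insulin release from rat beta cells at 5 mM glucose, no numeric limit stated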; further: reference of the scale not given here). To be noted: rat INS-1E insulin secretion, at 10 µM, stronger effect = higher value.
A short description of experiment [3]: growth inhibition of GSK3B-pretreated HCT116 cells – cell-based, CellTiter-Glo, 0.2 to 20 µM (AID 1117336;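 active means compounds lowering colon cancer cell viability after pretreatment blocking the GSK3B kinase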). To be noted: HCT116 viability after GSK3B inhibitor, at 20 µM, stronger effect = higher value. For orientation: Cellular ATP, detected with luciferase, serves as a proxy for viable cell number.
The nature of experiment [4]: inhibition of endothelial tube formation, primary screen, imaging, VEGF stimulated, CD31 staining, tube area, NPC library (AID 1117340;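 active means compound that reduces growth-factor-driven endothelial tube area in a mixed cell culture, no cutoff stated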). To be noted: VEGF-stimulated ADSC/ECFC co-culture, at 10 µM, stronger effect = higher value.
Experiment [5] in a line: glucagon-like peptide 1 release enhancers, primary assay, NCI-H716 cell line, NPC library (AID 1117341;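 active means compound raises GLP1 secretion from the human gut endocrine cells, with no numeric limit stated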; further: reference of the scale not given here). The conditions noted are these: NCI-H716 cells, at 10 µM, stronger effect = higher value.
Experiment [6] can be described thus: HCT116 colon cancer cell growth inhibition, primary screen, CellTiter-Glo luminescence, NPC library (AID 1117342;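 active means compounds that lower survival of HCT116 colon cancer cells in the luminescence readout, no numeric limit stated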). To be noted: at 20 µM (top of the series).
Experiment [7] in a line: CellTiter-Glo luminescent readout of SW480 viability loss, NPC library primary (AID 1117343;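 active means compounds that lower viability of the colon cancer cells in the luminescence readout, with no numeric limit stated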). The conditions noted are these: CellTiter-Glo luminescence; at 20 µM (top of the series).
Experiment [8] in a line: decreased DLD-1 cellular survival, CellTiter-Glo luminescent readout, NPC compound collection, primary HTS (AID 1117346;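 active means compounds that lower survival of DLD-1 colon cancer cells in the luminescence readout, no cutoff given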). The conditions noted are these: DLD-1 viability, CellTiter-Glo luminescence; at 20 µM (top of the series).

Several values for one entry are separate records, joined by “and”; a condition that tells them apart may be missing. Equal values may be shown once. Where a structure was tested more than once in an assay, its records may differ in their call. Activity calls are given as the source filed them. Unless noted, no stated cut-off is given here; in the data, active means nuclear beta-catenin stimulation mostly above about 4.2% (no sharp cut-off); inactive means mostly below about 10%.

This note sets out measurements from PubChem BioAssay.

Regarding `CC(C)(C)CC(C)(C)c1ccc(O)c(-n2nc3ccccc3n2)c1`, the nuclear beta-catenin stimulation in experiment [1] (at 10 µM) was 1.5% (inactive); in experiment [1] (stimulation, at 2 µM), 1.1%. For the same compound, the insulin secretion stimulation in experiment [2] is -1% (inactive). For the same compound, the viability decrease in experiment [3] is 13.1% (inactive). The tube area decrease in experiment [4] was 23.9% (inactive). The GLP1 secretion stimulation in experiment [5] is -1.5% (inactive). The inhibition of viability in experiment [6] is -8.9% (inactive). Further, the viability decrease (inhibition) is 82.6% (active) in experiment [7] and 22.1% (inactive) in experiment [8].
In the case of `COc1ccnc2c1CCCCC2S(=O)c1nc2ccccc2[nH]1` (stereo unspecified), the nuclear beta-catenin stimulation is -0.3% (inactive) in experiment [1] (at 10 µM) and 3% in experiment [1] (stimulation, at 2 µM). Further, the insulin secretion stimulation in experiment [2] is 1.6% (inactive). The viability decrease in experiment [3] is -54.1% (inactive). The tube area decrease in experiment [4] was 13.2% (inactive). Besides, the GLP1 secretion stimulation in experiment [5] was 9.2% (inactive). The inhibition of viability in experiment [6] was 27.5% (inactive). The viability decrease (inhibition) in experiment [7] was 31.6% (inactive); in experiment [8], 11.3% (inactive).
In the case of `C=Cc1ccccc1`, the nuclear beta-catenin stimulation in experiment [1] (at 10 µM) is -2.1% (inactive); in experiment [1] (stimulation, at 2 µM), -0.8%. The insulin secretion stimulation in experiment [2] is 3.5% (inactive). Also, in experiment [3], the viability decrease was -5% (inactive). The tube area decrease in experiment [4] was -9.4% (inactive). Besides, the GLP1 secretion stimulation in experiment [5] is -1.4% (inactive). The inhibition of viability in experiment [6] was 6.9% (inactive). Further, the figures for the viability decrease (inhibition) in experiment [7] and in experiment [8] were 0.4% (inactive) and 1.7% (inactive), respectively.
For `Cc1cccc(C)c1NC(=O)c1cc(S(N)(=O)=O)c(Cl)cc1O`, the nuclear beta-catenin stimulation in experiment [1] (at 10 µM) was -1.8% (inactive); in experiment [1] (stimulation, at 2 µM) it was 0.7%. For the same compound, the insulin secretion stimulation in experiment [2] is -1.9% (inactive). In addition, the viability decrease in experiment [3] is -8.6% (inactive). The tube area decrease in experiment [4] is -2.4% (inactive). In addition, in experiment [5], the GLP1 secretion stimulation is -2.3% (inactive). Further, in experiment [6], the inhibition of viability was -3.4% (inactive). In addition, the values for the viability decrease (inhibition) in experiment [7] and in experiment [8] were 3.4% (inactive) and -5.4% (inactive), respectively.
Take `Cc1c(F)cc2c(=O)c(C(=O)O)cn3c2c1CCC3C` (stereo unspecified): the nuclear beta-catenin stimulation is 1.9% (inactive) in experiment [1] (at 10 µM) and 1.5% in experiment [1] (stimulation, at 2 µM). Also, the insulin secretion stimulation in experiment [2] was -1.9% (inactive). Moreover, the viability decrease in experiment [3] was -181% (inactive). Further, the tube area decrease in experiment [4] is -28% (inactive). Also, the GLP1 secretion stimulation in experiment [5] was 1.5% (inactive). Besides, the inhibition of viability in experiment [6] was 0.65% (inactive). The viability decrease (inhibition) was -16.3% (inactive) in experiment [7] and -3% (inactive) in experiment [8].
For the compound `N=C(N)c1ccc(OCCCOc2ccc(C(=N)N)cc2)cc1`, the nuclear beta-catenin stimulation in experiment [1] (at 10 µM) was -2.3% (inactive); in experiment [1] (stimulation, at 2 µM), -0.9%. The insulin secretion stimulation in experiment [2] was 2.7% (inactive). Also, the viability decrease in experiment [3] was -29.9% (inactive). Also, the tube area decrease in experiment [4] is -17.1% (inactive). Further, in experiment [5], the GLP1 secretion stimulation was -1.7% (inactive). Further, the inhibition of viability in experiment [6] is 7.1% (inactive). The viability decrease (inhibition) in experiment [7] was 9.5% (inactive); in experiment [8], -2.6% (inactive).
`CC(=O)Nc1ccc(OCCOCCOc2ccc(NC(C)=O)cc2)cc1`: the nuclear beta-catenin stimulation was 0.3% (inactive) in experiment [1] (at 10 µM) and 0.3% in experiment [1] (stimulation, at 2 µM). In addition, in experiment [2], the insulin secretion stimulation is -2.6% (inactive). Besides, the viability decrease in experiment [3] is 0.7% (inactive). Besides, the tube area decrease in experiment [4] was -0.3% (inactive). For the same compound, the GLP1 secretion stimulation in experiment [5] was -1.2% (inactive). Besides, the inhibition of viability in experiment [6] was -3.5% (inactive). For the same compound, the viability decrease (inhibition) in experiment [7] was 11.3% (inactive); in experiment [8] it was -8.2% (inactive).
With `CC1(C)OC(=O)Nc2ccc(Br)cc21`, the nuclear beta-catenin stimulation was 3% (inactive) in experiment [1] (at 10 µM) and -1% in experiment [1] (stimulation, at 2 µM). In addition, the insulin secretion stimulation in experiment [2] was 6.1% (inactive). Moreover, the viability decrease in experiment [3] is 9.6% (inactive). For the same compound, the tube area decrease in experiment [4] was 13.5% (inactive). Also, the GLP1 secretion stimulation in experiment [5] was -2% (inactive). In addition, the inhibition of viability in experiment [6] is -4.8% (inactive). The viability decrease (inhibition) in experiment [7] is 20.9% (inactive); in experiment [8] it was 2.5% (inactive).
On to `CC(=O)CCC(=O)O`, for which the nuclear beta-catenin stimulation in experiment [1] (at 10 µM) was -1.6% (inactive); in experiment [1] (stimulation, at 2 µM), -1.3%. Moreover, the insulin secretion stimulation in experiment [2] is 2% (inactive). Besides, the viability decrease in experiment [3] was -4.6% (inactive). In experiment [4], the tube area decrease is 0.2% (inactive). In experiment [5], the GLP1 secretion stimulation was -2.2% (inactive). Moreover, the inhibition of viability in experiment [6] is -6.13% (inactive). For the same compound, the figures for the viability decrease (inhibition) in experiment [7] and in experiment [8] were 20% (inactive) and -8.6% (inactive), respectively.
As for `O=C(O)COc1nn(Cc2ccccc2)c2ccccc12`, the nuclear beta-catenin stimulation is -0.5% (inactive) in experiment [1] (at 10 µM) and 2.2% in experiment [1] (stimulation, at 2 µM). Further, the insulin secretion stimulation in experiment [2] is -0.7% (inactive). Also, in experiment [3], the viability decrease is 3.8% (inactive). The tube area decrease in experiment [4] is -13% (inactive). The GLP1 secretion stimulation in experiment [5] was 1.7% (inactive). Moreover, in experiment [6], the inhibition of viability was 8.1% (inactive). In addition, the viability decrease (inhibition) in experiment [7] was 12.1% (inactive); in experiment [8], 8.6% (inactive).
On to `CCCCC(=O)O[C@H]1CC[C@H]2[C@@H]3CCc4cc(O)ccc4[C@@H]3CC[C@]12C`, for which the nuclear beta-catenin stimulation in experiment [1] (at 10 µM) was -0.4% (inactive); in experiment [1] (stimulation, at 2 µM) it was -0.3%. Moreover, the insulin secretion stimulation in experiment [2] was 1.2% (inactive). For the same compound, the viability decrease in experiment [3] is 99.1% (active). Further, in experiment [4], the tube area decrease is 108% (active). Moreover, the GLP1 secretion stimulation in experiment [5] is -4.2% (inactive). In experiment [6], the inhibition of viability was 91.3% (active). Moreover, the figures for the viability decrease (inhibition) in experiment [7] and in experiment [8] were 103% (active) and 74.4% (active), respectively.
For the compound `N#C/C(=C1/SC[C@@H](c2ccc(Cl)cc2Cl)S1)n1ccnc1`, the nuclear beta-catenin stimulation in experiment [1] (at 10 µM) is 0.7% (inactive); in experiment [1] (stimulation, at 2 µM), 2.8%. Further, the insulin secretion stimulation in experiment [2] is 2.35% (inactive). Further, the viability decrease in experiment [3] is 88% (active). Also, in experiment [4], the tube area decrease was 23.8% (inactive). Further, in experiment [5], the GLP1 secretion stimulation is -1.8% (inactive). The inhibition of viability in experiment [6] is 101% (active). For the same compound, the viability decrease (inhibition) in experiment [7] is 116% (active); in experiment [8], 84.3% (active).
As to `CC1(C)OC[C@@H]2O[C@@]3(C(=O)O)OC(C)(C)O[C@H]3[C@@H]2O1`, the nuclear beta-catenin stimulation in experiment [1] (at 10 µM) was -1.7% (inactive); in experiment [1] (stimulation, at 2 µM), -0.3%. Moreover, the insulin secretion stimulation in experiment [2] is 4.8% (inactive). The viability decrease in experiment [3] was -3% (inactive). The tube area decrease in experiment [4] was -12.4% (inactive). The GLP1 secretion stimulation in experiment [5] was -3.6% (inactive). Moreover, the inhibition of viability in experiment [6] is -1.6% (inactive). For the same compound, the viability decrease (inhibition) in experiment [7] was 26.9% (inactive); in experiment [8], 0.3% (inactive).
`OC[C@@H](O)[C@H](O)[C@H](O)[C@@H](O)CO`: the nuclear beta-catenin stimulation in experiment [1] (at 10 µM) was 0.7% (inactive) and 2.5% (inactive); in experiment [1] (stimulation, at 2 µM), -0.3% and 1%. In addition, the insulin secretion stimulation in experiment [2] was 0.1% (inactive) and 1.8% (inactive). The viability decrease in experiment [3] was -25.2% (inactive) and 11.4% (inactive). Also, the tube area decrease in experiment [4] is 3.7% (inactive) and 50.5% (active). Also, in experiment [5], the GLP1 secretion stimulation is 0.3% (inactive) and -1.2% (inactive). Besides, in experiment [6], the inhibition of viability was -3.33% (inactive) and -2.5% (inactive). For the same compound, the viability decrease (inhibition) is 4.1% (inactive) and 1.5% (inactive) in experiment [7]; -1.5% (inactive) and -4.9% (inactive) in experiment [8].
